In PubChem BioAssay (EPA / NIEHS):
Calls of active or inactive are those of the source. The calls were made as follows: active = hit-call score of the fitted dose curve at least 0.9, where 1 is the maximum; inactive = score below 0.9.

Tests used:
[1] = read-out: Tumor necrosis factor receptor superfamily member 6 (Homo sapiens) (UniProt P25445); test: LTEA_HepaRG_FAS: Life Technologies and Expression Analysis (LTEA) Assay for Fas cell surface death receptor (FAS) using HepaRG (AID 2283447); conditions: mRNA level, 48 h; actives raise or lower the signal
How it was run: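 FAS transcript level was measured by TaqMan qRT-PCR against three housekeeping genes after 48 h chemical exposure. Cells were HepaRG, 0.5% DMSO vehicle, with a top concentration of 100 uM and half-log dilutions over eight points, in duplicate.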

[2] = read-out: Fatty acid synthase (Homo sapiens) (UniProt P49327); test: LTEA_HepaRG_FASN: Life Technologies and Expression Analysis (LTEA) Assay for Fatty Acid Synthase (FASN) using HepaRG (AID 2283448); conditions: mRNA level, 48 h; actives raise or lower the signal
How it was run: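 FASN transcript measured by TaqMan qRT-PCR, normalised to three housekeeping genes, after 48 h chemical exposure of HepaRG cells. Eight-point half-log series from 100 uM in 0.5% DMSO, duplicates; gain or loss fitted against vehicle.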

[3] = read-out: Cyclin D2 (CCND2), CCND2 (gene 894); test: LTEA_HepaRG_CCND2: Life Technologies and Expression Analysis (LTEA) Assay for Cyclin D2 (CCND2) using HepaRG (AID 2283449); conditions: mRNA level, 48 h; actives raise or lower the signal
How it was run: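 CCND2 transcript levels, quantified by qRT-PCR and normalised to three housekeeping genes, were fitted bidirectionally against 0.5% DMSO. HepaRG cultures were dosed 48 h in duplicate with an 8-point half-log series up to 100 uM.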

[4] = read-out: Cyclin Dependent Kinase Inhibitor 1A (CDKN1A), CDKN1A (gene 1026); test: LTEA_HepaRG_CDKN1A: Life Technologies and Expression Analysis (LTEA) Assay for Cyclin Dependent Kinase Inhibitor 1A (CDKN1A) using HepaRG (AID 2283450); conditions: mRNA level, 48 h; actives raise or lower the signal
How it was run: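 Differentiated HepaRG cells in serum-free induction medium, exposed 48 h in duplicate to eight half-log concentrations up to 100 uM in 0.5% DMSO. mRNA measured by TaqMan qRT-PCR, normalized to ACTB, GAPDH, POLR2A; bidirectional fit versus DMSO.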

[5] = read-out: Cyclin D1 (CCND1), CCND1 (gene 595); test: LTEA_HepaRG_CCND1: Life Technologies and Expression Analysis (LTEA) Assay for Cyclin D1 (CCND1) using HepaRG (AID 2283451); conditions: mRNA level, 48 h; actives raise or lower the signal
How it was run: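 Differentiated HepaRG cells exposed 48 h in serum-free induction medium to eight half-log concentrations from 100 uM top, 0.5% DMSO, duplicates. CCND1 mRNA measured by Fluidigm TaqMan qRT-PCR, normalised to ACTB, GAPDH, POLR2A; bidirectional fit.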

[6] = read-out: catalase (CAT), CAT (gene 847); test: LTEA_HepaRG_CAT: Life Technologies and Expression Analysis (LTEA) Assay for catalase (CAT) using HepaRG (AID 2283452); conditions: mRNA level, 48 h; actives raise or lower the signal
How it was run: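 Expression of CAT was quantified by TaqMan qRT-PCR with ACTB/GAPDH/POLR2A normalization after 48 h chemical exposure of HepaRG. Eight-point half-log series, top 100 uM, in 0.5% DMSO; gain or loss fitted against vehicle.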

[7] = read-out: flavin-containing dimethylaniline monooxygenases 3 (FMO3), FMO3 (gene 2328); test: LTEA_HepaRG_FMO3: Life Technologies and Expression Analysis (LTEA) Assay for flavin-containing dimethylaniline monooxygenases 3 (FMO3) using HepaRG (AID 2283453); conditions: mRNA level, 48 h; actives raise or lower the signal
How it was run: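 FMO3 transcript quantified by TaqMan qRT-PCR against three housekeeping genes after 48 h chemical exposure of HepaRG cells. Eight-point half-log series, top 100 uM, 0.5% DMSO vehicle; phenobarbital 1mM induction control; up- or down-regulation fitted.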

[8] = read-out: Cytochrome P450 (CYP1A1), CYP1A1 (gene 1543); test: LTEA_HepaRG_CYP1A1: Life Technologies and Expression Analysis (LTEA) Assay for Cytochrome P450 (CYP1A1) using HepaRG (AID 2283454); conditions: mRNA level, 48 h; actives raise or lower the signal
How it was run: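 Differentiated human HepaRG cells, after 48 h plating, exposed in duplicate for 48 h in serum-free induction medium to 8 half-log concentrations up to 100 uM in 0.5% DMSO. CYP1A1 mRNA by qRT-PCR, normalized to ACTB/GAPDH/POLR2A; bidirectional fit versus DMSO.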

[9] = read-out: CFLAR gene, CFLAR (gene 8837); test: LTEA_HepaRG_CFLAR: Life Technologies and Expression Analysis (LTEA) Assay for CFLAR gene using HepaRG (AID 2283455); conditions: mRNA level, 48 h; actives raise or lower the signal
How it was run: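 Transcript level by qRT-PCR (normalized to ACTB, GAPDH and POLR2A) after 48 h chemical exposure of HepaRG cells, top concentration 100 uM with half-log steps, 0.5% DMSO vehicle, duplicates; fitted bidirectionally against DMSO baseline.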

[10] = read-out: Forkhead box O1 (FOXO1), FOXO1 (gene 2308); test: LTEA_HepaRG_FOXO1: Life Technologies and Expression Analysis (LTEA) Assay for Forkhead box O1 (FOXO1) using HepaRG (AID 2283456); conditions: mRNA level, 48 h; actives raise or lower the signal
How it was run: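 FOXO1 transcript quantified by qRT-PCR after 48 h chemical exposure (top 100 uM, half-log steps, 0.5% DMSO) of HepaRG cells, housekeeping-normalized (ACTB/GAPDH/POLR2A). Changes fitted in both directions relative to vehicle.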

[11] = read-out: growth arrest and DNA damage 45 (GADD45A), GADD45A (gene 1647); test: LTEA_HepaRG_GADD45A: Life Technologies and Expression Analysis (LTEA) Assay for growth arrest and DNA damage 45 (GADD45A) using HepaRG (AID 2283458); conditions: mRNA level, 48 h; actives raise or lower the signal
How it was run: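 GADD45A expression was measured by TaqMan qRT-PCR against three housekeeping genes (ACTB, GAPDH, POLR2A) after 48 h treatment of HepaRG cells. Eight-point half-log series up to 100 uM in 0.5% DMSO, run in duplicate.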

[12] = read-out: ABC Transporter (ABCB1), ABCB1 (gene 5243); test: LTEA_HepaRG_ABCB1: Life Technologies and Expression Analysis (LTEA) Assay for ABC Transporter (ABCB1) using HepaRG (AID 2283460); conditions: mRNA level, 48 h; actives raise or lower the signal
How it was run: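 ABCB1 transcript level measured by TaqMan qRT-PCR against three housekeeping genes after 48 h chemical exposure of differentiated HepaRG cells. Top concentration 100 uM, half-log steps, eight points, 0.5% DMSO vehicle; bidirectional fit relative to DMSO.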

[13] = read-out: ABC Transporter (ABCC3), ABCC3 (gene 8714); test: LTEA_HepaRG_ABCC3: Life Technologies and Expression Analysis (LTEA) Assay for ABC Transporter (ABCC3) using HepaRG (AID 2283462); conditions: mRNA level, 48 h; actives raise or lower the signal
How it was run: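 Differentiated human HepaRG cells exposed 48 h in serum-free induction medium, 0.5% DMSO vehicle, 8-point half-log series to 100 uM in duplicate. ABCC3 mRNA by qRT-PCR, normalised to ACTB, GAPDH, POLR2A; bidirectional fit vs DMSO.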

[14] = read-out: ABC Transporter (ABCB11), ABCB11 (gene 8647); test: LTEA_HepaRG_ABCB11: Life Technologies and Expression Analysis (LTEA) Assay for ABC Transporter (ABCB11) using HepaRG (AID 2283463); conditions: mRNA level, 48 h; actives raise or lower the signal
How it was run: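 ABCB11 transcript levels quantified by TaqMan qRT-PCR against three housekeeping genes after 48 h chemical exposure of HepaRG cultures. Concentrations up to 100 uM in half-log steps, 0.5% DMSO vehicle; both induction and suppression scored.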

[15] = read-out: ABC Transporter (ABCC2), ABCC2 (gene 1244); test: LTEA_HepaRG_ABCC2: Life Technologies and Expression Analysis (LTEA) Assay for ABC Transporter (ABCC2) using HepaRG (AID 2283464); conditions: mRNA level, 48 h; actives raise or lower the signal
How it was run: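 Differentiated HepaRG cells in serum-free induction medium exposed 48 h to eight half-log concentrations up to 100 uM, 0.5% DMSO, in duplicate. ABCC2 mRNA measured by qRT-PCR (TaqMan, Fluidigm), normalized to ACTB, GAPDH and POLR2A. Fitted in both directions against DMSO.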

[16] = read-out: Broad substrate specificity ATP-binding cassette transporter ABCG2 (Homo sapiens) (UniProt Q9UNQ0); test: LTEA_HepaRG_ABCG2: Life Technologies and Expression Analysis (LTEA) Assay for ABC Transporter (ABCG2) using HepaRG (AID 2283465); conditions: mRNA level, 48 h; actives raise or lower the signal
How it was run: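 ABCG2 transcript was quantified by TaqMan qRT-PCR against three housekeeping genes in HepaRG cells. Cells were treated in duplicate for 48 h across an 8-point half-log series up to 100 uM, with 0.5% DMSO vehicle. Gain or loss versus DMSO was fit.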

[17] = read-out: ATP-citrate lyase (ACLY), ACLY (gene 47); test: LTEA_HepaRG_ACLY: Life Technologies and Expression Analysis (LTEA) Assay for ATP-citrate lyase (ACLY) using HepaRG (AID 2283466); conditions: mRNA level, 48 h; actives raise or lower the signal
How it was run: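 ACLY mRNA quantified by qRT-PCR on Fluidigm arrays against three housekeeping genes, after 48 h chemical treatment of HepaRG cells (top concentration 100 uM, half-log steps, 0.5% DMSO vehicle). Up- or down-regulation fitted relative to DMSO.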

[18] = CEETOX_H295R_TESTO: CeeTox H295R High-throughput Steroidogenesis Assay for Testosterone (TESTO) (AID 2283457); conditions: actives raise or lower the signal
How it was run: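 H295R adrenal cells, passage ≤10, exposed to chemicals for 48 h. Testosterone in medium measured by MTBE extraction and HPLC-MS/MS against a 7-point standard curve. Bidirectional fit versus DMSO; MTT viability checked in the same wells.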

[19] = read-out: Forkhead box O3 (FOXO3), FOXO3 (gene 2309); test: LTEA_HepaRG_FOXO3: Life Technologies and Expression Analysis (LTEA) Assay for Forkhead box O3 (FOXO3) using HepaRG (AID 2283459); conditions: mRNA level, 48 h; actives raise or lower the signal
How it was run: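 FOXO3 transcript measured by qRT-PCR (normalized to ACTB, GAPDH, POLR2A) after 48 h exposure of HepaRG cells in serum-free induction medium. Duplicates, eight half-log concentrations up to 100 uM, 0.5% DMSO; gain or loss fitted against DMSO.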

[20] = read-out: growth arrest and DNA damage 45 (GADD45B), GADD45B (gene 4616); test: LTEA_HepaRG_GADD45B: Life Technologies and Expression Analysis (LTEA) Assay for growth arrest and DNA damage 45 (GADD45B) using HepaRG (AID 2283461); conditions: mRNA level, 48 h; actives raise or lower the signal
How it was run: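 Differentiated human HepaRG cells in serum-free induction medium exposed 48 h in duplicate to eight concentrations, top 100 uM, half-log steps, 0.5% DMSO. GADD45B mRNA by TaqMan qRT-PCR, normalized to ACTB, GAPDH, POLR2A; bidirectional fit versus DMSO.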

Chain of Fatty acid synthase (Homo sapiens) (P49327 whole entry, looked up): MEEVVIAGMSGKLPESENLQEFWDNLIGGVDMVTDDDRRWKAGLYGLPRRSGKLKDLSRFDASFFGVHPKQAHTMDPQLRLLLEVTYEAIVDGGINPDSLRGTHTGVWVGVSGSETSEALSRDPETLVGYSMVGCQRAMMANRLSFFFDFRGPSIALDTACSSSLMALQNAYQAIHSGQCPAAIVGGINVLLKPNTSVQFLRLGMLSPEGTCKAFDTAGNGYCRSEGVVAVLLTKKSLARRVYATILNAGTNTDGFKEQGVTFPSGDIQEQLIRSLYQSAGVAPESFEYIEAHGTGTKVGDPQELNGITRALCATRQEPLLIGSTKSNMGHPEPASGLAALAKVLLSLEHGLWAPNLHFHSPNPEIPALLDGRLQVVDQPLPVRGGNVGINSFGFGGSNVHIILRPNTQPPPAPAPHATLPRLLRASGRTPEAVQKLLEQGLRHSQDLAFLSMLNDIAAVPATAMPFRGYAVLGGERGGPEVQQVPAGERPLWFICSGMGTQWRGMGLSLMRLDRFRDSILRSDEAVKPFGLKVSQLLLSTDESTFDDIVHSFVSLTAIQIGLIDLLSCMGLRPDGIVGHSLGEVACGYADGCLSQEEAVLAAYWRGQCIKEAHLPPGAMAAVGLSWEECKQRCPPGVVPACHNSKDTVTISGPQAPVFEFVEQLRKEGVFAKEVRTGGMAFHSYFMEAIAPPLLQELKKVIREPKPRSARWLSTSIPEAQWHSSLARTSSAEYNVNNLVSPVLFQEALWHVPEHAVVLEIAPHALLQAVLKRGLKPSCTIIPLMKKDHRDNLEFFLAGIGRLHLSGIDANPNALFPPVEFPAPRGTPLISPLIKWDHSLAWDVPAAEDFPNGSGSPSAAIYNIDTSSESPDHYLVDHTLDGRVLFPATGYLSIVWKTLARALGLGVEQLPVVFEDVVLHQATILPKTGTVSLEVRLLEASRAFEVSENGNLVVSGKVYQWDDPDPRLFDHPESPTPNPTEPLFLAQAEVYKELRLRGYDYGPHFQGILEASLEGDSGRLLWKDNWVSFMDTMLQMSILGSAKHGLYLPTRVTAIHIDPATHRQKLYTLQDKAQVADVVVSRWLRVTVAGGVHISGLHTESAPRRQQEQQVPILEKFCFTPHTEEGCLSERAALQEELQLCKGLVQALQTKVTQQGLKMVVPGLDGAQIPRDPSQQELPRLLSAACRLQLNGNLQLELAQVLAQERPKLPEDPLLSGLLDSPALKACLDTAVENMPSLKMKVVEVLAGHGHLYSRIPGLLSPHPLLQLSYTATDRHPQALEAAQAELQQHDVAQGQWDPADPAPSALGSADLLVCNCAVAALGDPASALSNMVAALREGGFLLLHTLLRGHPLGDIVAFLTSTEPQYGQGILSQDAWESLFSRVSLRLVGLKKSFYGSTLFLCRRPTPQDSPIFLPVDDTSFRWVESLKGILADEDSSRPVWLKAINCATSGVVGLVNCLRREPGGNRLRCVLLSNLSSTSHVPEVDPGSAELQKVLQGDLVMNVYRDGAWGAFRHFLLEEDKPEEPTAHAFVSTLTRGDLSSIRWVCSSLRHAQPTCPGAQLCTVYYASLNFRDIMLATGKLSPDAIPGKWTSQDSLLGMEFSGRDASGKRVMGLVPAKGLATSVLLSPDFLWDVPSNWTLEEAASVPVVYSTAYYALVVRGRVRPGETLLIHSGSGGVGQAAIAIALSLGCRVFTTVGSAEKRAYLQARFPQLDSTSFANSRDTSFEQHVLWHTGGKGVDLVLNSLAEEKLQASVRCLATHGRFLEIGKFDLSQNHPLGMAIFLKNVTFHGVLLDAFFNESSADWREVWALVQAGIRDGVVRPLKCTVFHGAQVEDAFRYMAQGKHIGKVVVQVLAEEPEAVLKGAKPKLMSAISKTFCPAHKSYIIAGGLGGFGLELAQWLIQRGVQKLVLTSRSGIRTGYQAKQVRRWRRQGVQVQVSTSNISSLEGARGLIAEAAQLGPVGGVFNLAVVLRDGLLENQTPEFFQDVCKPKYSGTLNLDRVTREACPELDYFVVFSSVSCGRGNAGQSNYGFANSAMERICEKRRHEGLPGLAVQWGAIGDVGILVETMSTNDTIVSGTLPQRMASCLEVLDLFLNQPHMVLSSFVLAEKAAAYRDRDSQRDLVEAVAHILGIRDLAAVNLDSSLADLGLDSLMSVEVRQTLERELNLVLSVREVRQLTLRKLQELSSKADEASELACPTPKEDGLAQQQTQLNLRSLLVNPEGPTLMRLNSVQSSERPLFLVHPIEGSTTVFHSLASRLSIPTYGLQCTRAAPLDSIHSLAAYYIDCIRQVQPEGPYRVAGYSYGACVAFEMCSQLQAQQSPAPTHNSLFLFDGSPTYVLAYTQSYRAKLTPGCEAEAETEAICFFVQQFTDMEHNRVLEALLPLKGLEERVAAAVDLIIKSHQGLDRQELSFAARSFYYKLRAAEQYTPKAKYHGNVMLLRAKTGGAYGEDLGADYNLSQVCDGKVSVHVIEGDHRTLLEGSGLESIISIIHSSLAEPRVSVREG
Chain of Broad substrate specificity ATP-binding cassette transporter ABCG2 (Homo sapiens) (Q9UNQ0 whole entry, looked up): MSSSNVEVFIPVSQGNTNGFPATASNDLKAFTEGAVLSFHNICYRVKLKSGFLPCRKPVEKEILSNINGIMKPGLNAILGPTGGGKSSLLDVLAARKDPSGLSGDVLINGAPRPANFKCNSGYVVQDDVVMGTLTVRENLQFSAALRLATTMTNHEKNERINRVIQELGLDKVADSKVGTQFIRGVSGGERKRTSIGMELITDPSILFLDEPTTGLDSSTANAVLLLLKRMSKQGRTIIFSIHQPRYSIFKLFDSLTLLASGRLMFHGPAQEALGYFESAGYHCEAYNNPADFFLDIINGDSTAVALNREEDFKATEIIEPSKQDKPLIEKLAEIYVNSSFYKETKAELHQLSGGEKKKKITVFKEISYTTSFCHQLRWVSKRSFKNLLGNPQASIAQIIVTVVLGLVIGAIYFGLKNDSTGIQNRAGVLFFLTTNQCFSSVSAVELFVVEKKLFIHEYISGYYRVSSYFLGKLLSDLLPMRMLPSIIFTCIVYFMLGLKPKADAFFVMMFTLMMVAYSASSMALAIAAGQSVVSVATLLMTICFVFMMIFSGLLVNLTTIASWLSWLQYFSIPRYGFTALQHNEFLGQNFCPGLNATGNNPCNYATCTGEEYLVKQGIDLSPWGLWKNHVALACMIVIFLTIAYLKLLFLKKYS

Question: For `C#CCC1=C(C)C(OC(=O)C2C(C=C(C)C)C2(C)C)CC1=O` (configuration not stated), which outcome [1] is on record?
Answer: inactive

Question: And the outcome [2]?
Answer: inactive

Question: And the outcome [3]?
Answer: inactive

Question: And the outcome [4]?
Answer: inactive

Question: And the outcome [5]?
Answer: inactive

Question: And the outcome [6]?
Answer: inactive

Question: And the outcome [7]?
Answer: inactive

Question: What about the AC50 [8] of the same compound?
Answer: 49.8 µM (active)

Question: What about the outcome [9] of the same compound?
Answer: inactive

Question: What about the outcome [10] of the same compound?
Answer: inactive

Question: And the outcome [11]?
Answer: inactive

Question: What about the outcome [12] of the same compound?
Answer: inactive

Question: What about the outcome [13] of the same compound?
Answer: inactive

Question: And the outcome [14]?
Answer: inactive

Question: What about the AC50 [15] of the same compound?
Answer: 19.6 µM (active)

Question: And the AC50 [16]?
Answer: 9.87 µM (active)

Question: What about the outcome [17] of the same compound?
Answer: inactive

Question: Which outcome [1] does the source give for `CC(COc1ccc(Oc2ccccc2)cc1)Oc1ccccn1` (configuration not stated) here?
Answer: inactive

Question: And the AC50 [2]?
Answer: 30.5 µM (active)

Question: What about the outcome [3] of the same compound?
Answer: inactive

Question: What about the outcome [4] of the same compound?
Answer: inactive

Question: What about the outcome [5] of the same compound?
Answer: inactive

Question: And the outcome [6]?
Answer: inactive

Question: What about the outcome [7] of the same compound?
Answer: inactive

Question: And the AC50 [8]?
Answer: 77.4 µM (active)

Question: And the outcome [9]?
Answer: inactive

Question: And the outcome [10]?
Answer: inactive

Question: What about the outcome [18] of the same compound?
Answer: inactive

Question: What about the outcome [11] of the same compound?
Answer: inactive

Question: What about the outcome [19] of the same compound?
Answer: inactive

Question: What about the outcome [12] of the same compound?
Answer: inactive

Question: What about the outcome [20] of the same compound?
Answer: inactive

Question: What about the outcome [13] of the same compound?
Answer: inactive

Question: What about the outcome [14] of the same compound?
Answer: inactive

Question: What about the AC50 [15] of the same compound?
Answer: 29.2 µM (active)

Question: And the AC50 [16]?
Answer: 20.6 µM (active)

Question: And the outcome [17]?
Answer: inactive
